# Source: PubChem
# BAZ2B inh: BAZ2B (human) inhibition | AlphaScreen BAZ2B-H3K14Ac peptide displacement | AID 504333 | Potency, µM (highest dose often 114 µM), inactives show at the top dose activity change, negative = inhibition, hits mostly inhibitors | hit rate 4.4% among 360,000 | Q9UIF8; further: on the % scale 0 is the no-effect control and ±100 the full control effect; nearly all actives have a fitted effect of over 60% in size
#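 AlphaScreen luminescence quantifies BAZ2B engagement of H3K14Ac peptide; the protein and biotinylated peptide are both at 50 nM final, buffer PBS pH 7.4 with 0.01% Tween-20, all steps at room temperature.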
# HP1b chromo inh: inhibitors of HP1-beta chromodomain binding to methylated histone tails. P83916. AlphaScreen HP1-beta / biotin-H3K9me3 peptide binding. Potency, µM (highest dose often 114 µM), inactives show top-dose activity change, negative = inhibition, usual class: inhibitors. hit rate 0.56% among 390,000. AID 540317; further: nearly all actives have a fitted effect of over 70% in size
#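 HP1-beta protein (50 nM final) preincubated 30 min at room temperature with biotinylated H3(1-18)K9me3 peptide (50 nM) in PBS pH 7.4, 0.01% Tween-20, then compound added for 30 min. AlphaScreen streptavidin donor/nickel chelate acceptor beads (10 ug/mL final), 30 min dark, luminescence read.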
# L3MBTL1 inh: blocks human L3MBTL1; Potency, µM (series often up to 57.1 µM), for inactives: at the top dose activity, negative = inhibition, most hits filed as inhibitors; AID 485360; AlphaScreen L3MBTL1–H3K9me1 peptide binding; hit rate 0.66% among 230,000; Q9Y468; further: on the % scale 0 is the no-effect control and ±100 the full control effect; nearly all actives have a fitted effect of over 60% in size
#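 First, the protein-peptide complex forms for 30 min at room temperature (L3MBTL1 50 nM, biotinylated H3K9me1 peptide 75 nM). Next, compounds are pin-transferred and incubated 30 min. Finally, AlphaScreen beads are added and read after 30 min.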
# JMJD2A Tudor: blocks the human JMJD2A Tudor domain; O75164; AlphaScreen JMJD2A-Tudor / H3K4me3 peptide binding; Potency, µM (series often up to 114 µM), for the others: at the highest dose activity change, negative = inhibition, hits mostly inhibitors; hit rate 4.4% among 390,000; AID 504339; further: on the % scale 0 is the no-effect control and ±100 the full control effect; nearly all actives have a fitted effect of over 50% in size
# G9a block: blocks human histone lysine methyltransferase G9a; Q96KQ7; G9a H3K9 monomethylation, AlphaScreen, 2 h; Potency, µM (titrated, usually from 102 µM), without a hit: at the highest dose activity, negative = inhibition, usual class: inhibitors; hit rate 8.8% among 350,000; AID 504332; further: on the % scale 0 is the no-effect control and ±100 the full control effect; nearly all actives have a fitted effect of over 75% in size
#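 G9a (20 nM) was preincubated 15 min with compound, then reacted 2 h at room temperature with 500 nM biotin-H3K9 peptide and 20 µM SAM. Monomethyl-H3K9 detected by AlphaScreen using anti-H3K9me1 antibody.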
# Sfp inh: Sfp phosphopantetheinyl transferase inhibition; Q9F4F7; Biochemical Sfp PPTase activity, qHTS; Potency, µM, inactives show largest response in the series, negative = inhibition, most hits filed as inhibitors; hit rate 3.5% among 310,000;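 further: the enzyme is Sfp with the accession as filed and its product quenches rhodamine fluorescence; 0% = enzyme reaction without inhibitor and -100% = no enzyme wells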
#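 With Hepes-Na pH 7.6 buffer containing 10 mM MgCl2, Sfp (15 nM) modified BHQ-2-YbbR (12.5 uM) using rhodamine-CoA (5 uM). Two reads 30 minutes apart at 525/598 nm yielded each well's rate.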
# Active calls of the source: *; ? = inconclusive; . = no result given; [ ] = remark or other dose. An excerpt weighted towards active compounds, which were near 12% of everything screened. The call rests on the fitted dose curve; in most records, active means well fitted curve in the direction sought with a large enough effect; inconclusive means small, poorly fitted or top-dose-only effect, or another doubt; inactive means no such curve, though single readings can be large; an effect the other way counts as inactive or inconclusive. Potency means the concentration at half of the fitted maximal effect.
SMILES,BAZ2B inh,HP1b chromo inh,L3MBTL1 inh,JMJD2A Tudor,G9a block,Sfp inh
NC(N)=N/N=C(\N=Nc1ccccc1)c1ccc(Cl)cc1,.,?,.,22µM*,.,.
CC(=NNC(=S)N(Cc1ccccn1)Cc1ccccn1)c1cnccn1,.,?,.,18µM*,.,.
CCOc1cccc(C2C=C(c3ccc4c(c3)OCO4)NC(c3ccccc3F)N2)c1O (configuration not stated),.,2%[57 µM],.,?,.,.
Cc1cccc2cc(C(c3nnnn3Cc3ccccc3)N3CCN(C)CC3)c(=O)[nH]c12 (configuration not stated),2%,32%,-1%,-12%,-16%,15%
CCOc1ccc(/C=N/n2c(COc3ccccc3)n[nH]c2=S)cc1OC,23%,-10%,.,20µM*,8.9µM*,56µM*
Cc1ccc(-c2cc(-c3ccc4c(c3)OCO4)c(C#N)c(N)n2)o1,.,33%,-2%,7%,?,10µM*
CC(C)(C)C(=O)Nc1ccc(C(=O)Nc2cccc(Oc3ccc(C(=O)O)c(C(=O)O)c3)c2)cc1,-33%,-2%,-6%,-33%,45µM*,16%
Cc1cc2cc(C(c3nnnn3Cc3ccccc3)N3CCc4ccccc43)c(=O)[nH]c2cc1C (configuration not stated),?,-1%,.,?,?,35µM*
O=S(=O)(c1ccc2c(c1)OCCO2)N1CCN(S(=O)(=O)c2ccc(Br)cc2F)CC1,.,.,.,-16%,.,.
COc1ccc(OC)c(/C=N/Nc2nc(C)cc(=O)[nH]2)c1,50µM*,21%,.,-35%,45µM*,?
CCOC(=O)C(=O)c1csc(NC(=O)CCSc2ccc(C)cc2)n1,.,24%,.,-16%,71µM*,-1%
COC(=O)NC(NS(=O)(=O)c1ccccc1)(C(=O)OC)C(F)(F)F (configuration not stated),16%,-1%,?,-13%,12%,8%
Cc1[nH]c2ccccc2c1C(=O)C(=O)NCCOc1ccccc1,-25%,11%,.,-12%,-32%,9%
CCCc1sc(N/N=C/c2ccccn2)nc1-c1ccc(F)cc1,?,-20%,-9%,45µM*,-46%[59 µM],-10%
COc1ccc2oc(C(=O)OCC(=O)N(C)CC(=O)Nc3ccc(C)cc3)c(C)c2c1,4%,18%,-2%,-13%,50µM*,.
CCN(CC)CCn1c(-c2ccccc2)nc2c(NCc3ccccc3)nc(C)nc21,.,.,.,.,.,11%
NC(=O)CC(NC(=O)c1ccccc1)c1ccc(NC2CCCCCCC2)c([N+](=O)[O-])c1 (configuration not stated),?,40%,-7%,-32%,.,-13%
CCOC(=O)c1ccc2c(c1)N(CC(=O)Nc1ccc(CC)cc1)C(=O)c1ccccc1S2,5%,27%[57 µM],.,2%,6%[59 µM],.
CCN(CC)CCCN1C(=O)c2oc3ccccc3c(=O)c2C1c1cccnc1 (configuration not stated),-1%,14%,6%,?,50µM*,13%
CC1=NN(c2ccccc2)C(=O)C1N=Nc1cccc(O)c1 (configuration not stated),?,-16%,-28%,?,71µM*,-14%
O=C(CSc1nnc(-c2ccncc2)n1-c1ccccc1)Nc1ccc(C(=O)O)cc1,4%,3%,.,-9%,50µM*,-16%
Cc1ccc2ccccc2c1NC(=O)c1ccco1,-6%,22%,.,-21%,3%,12%
COc1ccc(-n2c(=S)[nH]c3cc(C(=O)NCc4cccnc4)ccc3c2=O)cc1,2%,52%,.,-17%,4%,8%
O=C(Nc1ccc(F)cc1)C(c1ccccc1)N1CCN(CC(=O)N2CCOCC2)CC1 (configuration not stated),6%,25%,-3%,-6%,10µM*,.
CCOC(=O)c1c(CN(C)C)n(C)c2c(O)c(N=NC(N)=O)c3ccc(Br)cc3c12,-2%,18%,.,35µM*,-12%,7%
O=C(CNC(=O)c1ccccc1F)N/N=C/c1cc(Br)ccc1OC(=O)/C=C/c1ccco1,-34%,-20%,?,-34%,?,-6%
O=C(Nc1ccccc1N1CCCCC1)C1CCN(S(=O)(=O)c2cccc(C(F)(F)F)c2)CC1,12%,25%,2%,-21%,-9%,.
COc1ccc(CNC(=O)c2ccc(Cn3c(=O)c4cccn4c4cccnc43)cc2)c(OC)c1,-13%,29%,.,1%,4%[59 µM],.
